Reference: PubChem BioAssay AID1508600 (Functional Genomics Laboratory (NCATS/FGL), 2020)
About 3,700 (7%) of roughly 53,000 sequences were called active. This is one part of a sample in which actives are shown more often than they occur. A number with no mark means an inactive call.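 The calls were made as follows: active = gene knockdowns whose robust z-score for IL-1 alpha signal is at least 2 or at most -2, so actives lie on both sides; inactive = the rest.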

experiment: Components of the Cytosolic LPS Sensing Pathway: Gene Identification via Genome-wide siRNA Screen; conditions: RAW264.7 macrophages, IL-1a HTRF, actives lie on both sides, screened at 100 nM (by protocol), cells primed 5 h with Pam3CSK4 first;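 also: robust z of the log signal after scaling to non-targeting control siRNA wells of the plate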
In short: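 Cells (RAW264.7, 1×10^4 per well) were transfected with siRNA at 100 nM and cultured 48h at 37 degrees C. Pam3CSK4 was added for 5 hours; LipidA transfection followed for 24 hour. IL-1a was then measured by HTRF.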

For GCAGAUGACUAUCGGAAGUTT against Usp53, which z-score is on record?
The z-score was 2.19 (active).

Which z-score does the source give for GCAUUAUCUGUGAAAAUCCTT against En2 here?
The z-score was 0.262.

With GCAUAUACUUGAUUACCGUTT against Olfr830 as the sequence, how does the z-score read?
Its z-score is -0.391.

Which z-score does the source give for GGACGGAGGAUUCUGAAACTT against Prepl here?
The z-score was 2.42 (active).

With GCCUAGUGACCCUUUACUATT against Stx1a as the sequence, how does the z-score read?
Its z-score is 0.51.

For GCCUCUGAGUUGCAUGAGUTT against Ppp2r5b, which z-score is on record?
Its z-score is -0.736.

With GCGAUGACCAAAAAUAUUGTT against Tmc1 as the sequence, how does the z-score read?
Its z-score is -0.0131.

For GCAGGAGUCAAAUUUUCUATT against Nemp1, which z-score is on record?
Its z-score is -0.795.

Which z-score does the source give for GGUCCAUACUCCUAAAGAATT against Mpzl1 here?
Its z-score is -0.727.

Which z-score does the source give for GGACUCCUAAUGAAUAAUCTT against Wee2 here?
The z-score was 2.06 (active).

With GGCUCAUAUUUCCAUCAGATT against Tchhl1 as the sequence, how does the z-score read?
Its z-score is -1.13.

For GGAUUGCUUUUGAGCAACATT against Ccdc125, which z-score is on record?
The z-score was -2.05 (active).

Which z-score does the source give for GGAGCUUGACAUUCUGGAATT against Tmco4 here?
Its z-score is 0.766.

For GGACCUUUUUUGUUCAAAATT against Rasd1, which z-score is on record?
The z-score was 0.157.

For CGGUUAGAGCAUUAAGUUCTT against Lias, which z-score is on record?
Its z-score is 0.817.

With CCGCCAGGGAAACAAAUACTT against Zfp414 as the sequence, how does the z-score read?
The z-score was -1.21.

Which z-score does the source give for GCAGUGAACCGUAUUGGACTT against Ncam1 here?
The z-score was 0.406.

Which z-score does the source give for GGAAGAUUAUAUUGAGAGATT against Bnip3 here?
Its z-score is 1.11.

Which z-score does the source give for GGUCUACGUAGAGGAGCUGTT against Mrpl28 here?
The z-score was 1.04.

Which z-score does the source give for GAGAGCGGAGAGAUCAAAGTT against Iltifb here?
The z-score was 0.108.

For GCUUGGUCAUUUUAAUAGGTT against Zscan29, which z-score is on record?
Its z-score is -0.527.

With CCUGCACACCAAGUAUCUGTT against Ccl6 as the sequence, how does the z-score read?
The z-score was -0.252.

Which z-score does the source give for GGCUUCUGGACCUCAAACATT against Zfp92 here?
Its z-score is -2.14 (active).

With GCUCCGGAAAUUGGCAUCATT against Ppp1r10 as the sequence, how does the z-score read?
The z-score was -1.5.

With UAGCCACUCAUCAUUCUAATT against Gm10319 as the sequence, how does the z-score read?
Its z-score is 0.964.

Which z-score does the source give for CCCACUGAUGAUUACGUUCTT against Irf5 here?
Its z-score is -0.247.

With GGAGAAAGCUCGAAAAUGGTT against Prpf8 as the sequence, how does the z-score read?
Its z-score is -1.61.

For CCCAAAAACGUGACAUCUUTT against Inppl1, which z-score is on record?
The z-score was 0.901.

For GGCUGAAGAGGAUCGGUACTT against Atpif1, which z-score is on record?
Its z-score is 2.08 (active).

For GGAAUCAUCUUUGUGGAGATT against Nudt22, which z-score is on record?
The z-score was -0.733.

For CGUGAACGUAGAGUUUUCUTT against Fcrl5, which z-score is on record?
Its z-score is 3.59 (active).

With GGAGAAAGUUGAACGUAUUTT against Cct2 as the sequence, how does the z-score read?
The z-score was -2.58 (active).

For GGACUUUGAAGAACUAAGUTT against Tfrc, which z-score is on record?
Its z-score is 1.01.

With GGACCUGUCUUCAUUGGAGTT against Ngb as the sequence, how does the z-score read?
The z-score was 0.981.

Which z-score does the source give for GGUGAGACAGAUAAAGUUCTT against Olfr1124 here?
The z-score was 1.15.

With CGUUUCAGAGUGUUUGUGGTT against Lgalsl as the sequence, how does the z-score read?
Its z-score is -0.173.

With GCUAAUCUAUCCGUGUCCUTT against B3gnt3 as the sequence, how does the z-score read?
The z-score was -0.522.

Which z-score does the source give for GCCCGGAGAAUAUUAACUATT against Mllt11 here?
The z-score was 2.21 (active).

Which z-score does the source give for CGAGCUGAACAGAAUGAUATT against Krt85 here?
The z-score was 0.265.

For GGGCUGUAUUUCUUUACCCTT against Mrgprb2, which z-score is on record?
The z-score was 0.508.

With CCAUCACUACACGAAAUUGTT against Fgf12 as the sequence, how does the z-score read?
Its z-score is 0.176.

With CCAACAAUGUUUAAAGGAUTT against Olfr476 as the sequence, how does the z-score read?
The z-score was -0.32.

For CGUGAAGAUUGACGUGUUUTT against Pcyox1, which z-score is on record?
Its z-score is 1.06.

For GGCCAACACUAACACAGACTT against Tmem268, which z-score is on record?
Its z-score is -0.357.

Which z-score does the source give for GCCACGUGAUAGUAAUAAATT against Psmd12 here?
Its z-score is 0.0999.

For GGAAACAACCAUCGAGGUUTT against Cyp4x1, which z-score is on record?
Its z-score is -0.31.

For “GGUUGUCUUGACACCCUACTT against Tnfrsf1b”, which z-score is on record?
Its z-score is -2.21 (active).

With GGAUCGAAUCAGGAAUGAATT against Nphs1 as the sequence, how does the z-score read?
Its z-score is 1.39.

For CCAGUCAUCAUGCUACACGTT against Slc19a3, which z-score is on record?
The z-score was 0.473.

With GGAAGAAACUGGAAAGAUUTT against Ankrd23 as the sequence, how does the z-score read?
The z-score was -1.01.

For GGAGCUGGAGUACGACUACTT against Tmem30b, which z-score is on record?
Its z-score is -0.891.

For GCUAAGAAGAGGAUUCCAATT against Spag1, which z-score is on record?
The z-score was -0.579.

With GCUACUAUGUGCCCUGAUATT against Ms4a7 as the sequence, how does the z-score read?
Its z-score is -0.458.

With GGAUUGUGCAGAGCAUCUGTT against Card14 as the sequence, how does the z-score read?
The z-score was -1.45.

Which z-score does the source give for CGUUUUUAUGAGGAGGCCUTT against N4bp3 here?
Its z-score is -0.897.

Which z-score does the source give for CGUGGGCUCUGUUGACAUUTT against Olfr492 here?
The z-score was 0.869.

For UCUGACAUUGACUCUAGCCTT against Fbxw16, which z-score is on record?
Its z-score is -2.5 (active).

With CCUUGCUCUUUCCAGCUCUTT against Olfr704 as the sequence, how does the z-score read?
The z-score was 0.332.

For CCUGGAAUCUGUCCCUCAUTT against Olfr262, which z-score is on record?
Its z-score is -0.161.

With GGUAGUUAAUCAGUGUAAATT against Rps6kb1 as the sequence, how does the z-score read?
Its z-score is 1.1.

With GGUGAAAAGCAGCUAACAATT against Fam135a as the sequence, how does the z-score read?
The z-score was -1.6.

For GGAGCUCUGGCACUUUGUCTT against Gramd1b, which z-score is on record?
The z-score was 0.37.

For GGUCGACAUUUUGAAGGAGTT against Fthl17e, which z-score is on record?
The z-score was -2.63 (active).

Which z-score does the source give for GGGAGUCCUGAAGGACUACTT against Lgmn here?
Its z-score is -0.0947.

Which z-score does the source give for CUCUCGAACAAUCAACCACTT against Olfr315 here?
The z-score was 2.05 (active).

With GUACAAGCUCAAGUGCUCGTT against Casz1 as the sequence, how does the z-score read?
Its z-score is -0.463.

For “GGAUACAAGAAACCUUAAGTT against Os9”, which z-score is on record?
Its z-score is 1.09.

For CCUAUGUAACACAAACAUUTT against Orc5, which z-score is on record?
The z-score was 0.721.

For GCACUUUGGGUUUAAGUACTT against Ndrg4, which z-score is on record?
The z-score was 3.7 (active).

For GGAGGAGAAUGCCACAACUTT against Cd320, which z-score is on record?
Its z-score is -0.227.

With GGCAUGAAACCUCCAAAGCTT against 1520401A03Rik as the sequence, how does the z-score read?
The z-score was 0.643.

Which z-score does the source give for CCAUUCCAUGUCGAUGUCUTT against Prm2 here?
The z-score was -2.08 (active).

For GGAGAGCUAGCCUUAAUAATT against Bspry, which z-score is on record?
Its z-score is 4.21 (active).

For UGGCCUGAUCAUGAACAGUTT against S100a7a, which z-score is on record?
Its z-score is 1.21.

For GGUUUUGGGUCUAUGCUUCTT against Sde2, which z-score is on record?
The z-score was 0.311.

Which z-score does the source give for GGAACAUCCAUGUAUUCAATT against Ube2l3 here?
Its z-score is 0.76.

Which z-score does the source give for GGUGCAGAAUCUCUCAUUGTT against Mrpl30 here?
Its z-score is -2.14 (active).

Which z-score does the source give for CCUGCUCAGGACGACUUUUTT against Defa20 here?
The z-score was -1.63.

With GGUCUGCUGUUGAUCGUUCTT against Sct as the sequence, how does the z-score read?
The z-score was 1.72.

Which z-score does the source give for GGUAUACAUGCUUCUCUCUTT against Olfr610 here?
Its z-score is -0.569.

Which z-score does the source give for GAAGGUGAAGUGCAGGAAGTT against Fxyd7 here?
Its z-score is -0.081.

Which z-score does the source give for GGCUCAUUGGACAUAUAUGTT against Casp8ap2 here?
Its z-score is -1.77.

With GGUCAGAAGAGUUUGCUAATT against Sgms2 as the sequence, how does the z-score read?
The z-score was 0.552.

Which z-score does the source give for GGAGAUUUCAUGAACUCUGTT against Srrm3 here?
Its z-score is -0.141.

Which z-score does the source give for GCUCAUGUAGGAUGUAUAUTT against Olfr146 here?
The z-score was -0.483.

For GGUGGAAUAUAUUGAGUAUTT against Fam199x, which z-score is on record?
Its z-score is 0.251.

For GCAGGCAUCAUCACGACAUTT against Gprc5c, which z-score is on record?
Its z-score is 0.402.

For GGAAUGAAAAACCUACAUGTT against Cxcl13, which z-score is on record?
Its z-score is 0.453.

With UCAACUGCUUAGAGCAUGUTT against Tmem259 as the sequence, how does the z-score read?
Its z-score is 0.653.

For GCUGAUGCUCCAUUGAAUGTT against Prr27, which z-score is on record?
The z-score was 0.228.

With GGACAGAAAGGUACCCUUATT against Slc30a5 as the sequence, how does the z-score read?
The z-score was 0.461.

With GGCUUCCAUUACCAUGAUGTT against Olfr381 as the sequence, how does the z-score read?
The z-score was -0.318.

For GGUUAAUAUUAGCAUCGUCTT against Zdhhc23, which z-score is on record?
Its z-score is 0.908.

Which z-score does the source give for CCUGAUCUUGCACUCGAUGTT against Tbx6 here?
The z-score was 0.422.

Which z-score does the source give for GGAAUUAAAUGAACCCAGATT against Arhgap8 here?
Its z-score is 2.48 (active).

For GCGAAAUCAACAGUCAAUUTT against Ep300, which z-score is on record?
Its z-score is 0.458.

Which z-score does the source give for GGUACACAACCAUCCUUGATT against Olfr600 here?
Its z-score is -2.33 (active).

For GGACAUCGAGCUUCAGAUCTT against Dnm1l, which z-score is on record?
The z-score was 2.68 (active).

Which z-score does the source give for GGCAGUGGGAUUACAAUGATT against Med12 here?
The z-score was 2.02 (active).

For GGAAUUUUACCUUUUGGAUTT against Tm9sf3, which z-score is on record?
The z-score was 0.408.

With GGAGUAUGAAUUUGUGACUTT against Arhgdig as the sequence, how does the z-score read?
The z-score was -0.526.

Which z-score does the source give for GGUCUGCUAUGAAAUUAUGTT against Tmem14c here?
The z-score was -0.537.

For GAAUAUGUGGCUCUGGGUCTT against G6pc3, which z-score is on record?
The z-score was -0.414.

For GCUCCAUGAAUGUCCAACATT against Sphkap, which z-score is on record?
Its z-score is -2.41 (active).

Which z-score does the source give for GCCAAAACUCUGUUAGAUATT against Anapc7 here?
Its z-score is -0.931.

With CGAUGCUGACUGAGAUCAUTT against Rad23a as the sequence, how does the z-score read?
The z-score was 1.39.

Which z-score does the source give for GGCAUGUUGAUGGGAAUUUTT against Srp9 here?
Its z-score is 0.536.

With GGCCUUGAAUGAGCAUCAUTT against Krr1 as the sequence, how does the z-score read?
The z-score was 0.548.
